From PubChem
JMJD2A Tudor – blocks the human JMJD2A Tudor domain | O75164 | AlphaScreen JMJD2A-Tudor / H3K4me3 peptide binding | Potency, µM (doses to about 114 µM), for the others: at the top dose activity change, negative = inhibition, most hits filed as inhibitors | 4.4% of 390,000 active; further: on the % scale 0 is the no-effect control and ±100 the full control effect; nearly all actives have a fitted effect of over 50% in size
G9a inh – blocks human histone lysine methyltransferase G9a; Potency, µM (top dose mostly 102 µM), for inactives: at the top dose activity, negative = inhibition, usual class: inhibitors; Q96KQ7; G9a H3K9 monomethylation, AlphaScreen, 2 h; 8.8% of 350,000 active; further: on the % scale 0 is the no-effect control and ±100 the full control effect; nearly all actives have a fitted effect of over 75% in size
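AlphaScreen read-out: biotin-H3K9 peptide (500 nM) methylation by 20 nM enzyme with 20 uM SAM, 2 h at room temperature after 15 min compound preincubation; anti-monomethyl H3K9 antibody plus donor/acceptor beads, 10 min dark.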
Sfp inh – inhibitors of Bacillus subtilis Sfp phosphopantetheinyl transferase | Biochemical Sfp PPTase activity, qHTS | 3.5% of 310,000 active | Potency, µM, for inactives: largest response in the series, negative = inhibition, actives largely listed as inhibitors;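 further: the enzyme is Sfp with the accession as filed and its product quenches rhodamine fluorescence; 0% = enzyme reaction without inhibitor and -100% = no enzyme wells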
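Step 1, compound plus 15 nM Sfp-PPTase, 15 min, room temperature. Step 2, add rhodamine-CoA (5 uM) and BHQ-2-YbbR (12.5 uM). Step 3, read 525/598 nm fluorescence at 0 and 30 min.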
PLK1 PBD inh – PLK1 (human) polo-box domain binding inhibition; Plk1 PBD binding of FITC phosphopeptide, fluorescence polarization; Potency, µM, inactives show max response, negative = inhibition, hits mostly inhibitors; 2.8% of 360,000 active; AID 720504; further: series mostly up to about 57 µM; on the % scale 0 is the no-effect control and ±100 the full control effect; nearly all actives have a fitted effect of over 65% in size
HP1b binding inh – inhibitors of HP1-beta chromodomain binding to methylated histone tails; P83916; AlphaScreen HP1-beta / biotin-H3K9me3 peptide binding; Potency, µM (series often up to 114 µM), for inactives: top-dose activity change, negative = inhibition, most hits filed as inhibitors; 0.56% of 390,000 active; further: nearly all actives have a fitted effect of over 70% in size
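Compound inhibition of the preformed complex between 50 nM HP1-beta and 50 nM biotinylated H3K9me3 peptide was read by AlphaScreen. Buffer was PBS pH 7.4 with 0.01% Tween-20. Incubations ran 30 min at room temperature, with 10 ug/mL donor/acceptor beads.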
BAZ2B block – blocks human BAZ2B; Q9UIF8; AlphaScreen BAZ2B-H3K14Ac peptide displacement; Potency, µM (top dose mostly 114 µM), for the others: at the highest dose activity change, negative = inhibition, usual class: inhibitors; 4.4% of 360,000 active; further: on the % scale 0 is the no-effect control and ±100 the full control effect; nearly all actives have a fitted effect of over 60% in size
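Protein-peptide AlphaScreen: BAZ2B 50 nM, b-H3K14Ac 50 nM, 1x PBS pH 7.4 + 0.01% Tween-20. Preincubation 30 min RT; cpd 30 min RT (top 110 uM); beads 20 min RT, light-protected.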
TbPYK inh – confirmation of Trypanosoma brucei pyruvate kinase inhibitors; shares compounds with PLK1 PBD inh; recombinant TbPYK, Kinase-Glo ATP luminescence; Potency, µM (top dose mostly 76.9 µM), for inactives: at the top dose activity change, negative = inhibition, most hits filed as inhibitors; 67% of 890 active; AID 720569; further: on the % scale 0 is the no-effect control and ±100 the full control effect; nearly all actives have a fitted effect of over 70% in size
TbPYK ADP-Glo – orthogonal confirmation of Trypanosoma brucei pyruvate kinase inhibitors; 62% of 890 active; recombinant TbPYK, ADP-Glo luminescence, 60 min; AID 720584; shares compounds with PLK1 PBD inh; Potency, µM (titrated, usually from 76.9 µM), for the others: at the top dose activity change, negative = inhibition, usual class: inhibitors; further: on the % scale 0 is the no-effect control and ±100 the full control effect; nearly all actives have a fitted effect of over 75% in size
The depositor's hits bear a star; ? = inconclusive; · = not tested or not shown; [ ] = dose if it differs, or a comment. Only some compounds are listed: those with a hit (about 12% of all), similar ones and a draw of the others. The call rests on the fitted dose curve; in most records, active means well fitted curve in the direction sought with a large enough effect; inconclusive means small, poorly fitted or top-dose-only effect, or another doubt; inactive means no such curve, though single readings can be large; an effect the other way counts as inactive or inconclusive. Potency means the concentration at half of the fitted maximal effect.

SMILES	JMJD2A Tudor	G9a inh	Sfp inh	PLK1 PBD inh	HP1b binding inh	BAZ2B block	TbPYK inh	TbPYK ADP-Glo
CCOC(=O)c1ccc(NC(=O)c2sc3nc(N4CCOCC4)c4c(c3c2N)CCCC4)cc1	9%	10%	-15%	-18%	32%	-1%	?	?
O=C(Cn1cc(SCc2ccc(Cl)cc2)c2ccccc21)N1CCCC1	-16%	-7%[59 µM]	·	·	42%	6%	·	·
CC(=O)/C(=N\Nc1ccc(Cl)cc1Cl)Sc1nnc(-c2ccccc2)n1-c1ccccc1	-12%	?	4%	-9%	35%	-3%	?	14µM*
CC(=O)c1ccc(OCC(=O)N2CCCC(Nc3ccc(C)c(C)c3)C2)cc1 (stereo unspecified)	-24%	44%	15%	-9%	17%	-18%	·	·
O=C(Nc1ccc(Br)cc1)c1cccc(N2C(=O)CCC2=O)c1	-16%	·	12%	-5%	6%	19%	·	·
CCCCC/C=C\C/C=C\CCCCCCCC(=O)NCCc1ccc(O)c(O)c1	·	·	10%	·	·	·	·	·
